Test [1] in a line: NCI Yeast Anticancer Drug Screen. Data for the rad50 strain (AID 155).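 Also: 0% = growth of vehicle-only cultures of the same strain.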 Particulars: S. cerevisiae rad50 strain growth inhibition, active compounds read high. In a few lines:
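Relative growth inhibition (compound vs vehicle) was measured in yeast with a defined repair-gene alteration.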

Test [2] is described as follows: NCI Yeast Anticancer Drug Screen. Data for the mec2-1 strain (AID 157). Particulars: S. cerevisiae mec2-1 strain, active compounds read high. In a few lines: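 Growth inhibition is read against vehicle-treated controls after compound exposure of the mec2-1 yeast strain, which is defective in DNA damage repair or cell cycle control.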
Test [3] in a line: NCI Yeast Anticancer Drug Screen. Data for the sgs1 mgt1 strain (AID 161).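 Also: 0% = growth of cultures given vehicle only.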 The note with it: S. cerevisiae sgs1 mgt1 strain, active compounds read high. The method, boiled down: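 Percent growth inhibition was derived by comparing compound-exposed mutant yeast with vehicle-exposed cultures. The strain carries alterations in DNA damage repair.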
Test [4] is described as follows: NCI Yeast Anticancer Drug Screen. Data for the cln2 rad14 strain (AID 165).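 Also: 0% = growth equal to vehicle treated cultures.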 The note with it: S. cerevisiae cln2 rad14 strain, active compounds read high. In a few lines: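 Growth inhibition, relative to vehicle-treated controls, is the read-out. The test organism is a yeast strain with defined genetic alterations, cln2 rad14.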
A short description of test [5]: NCI Yeast Anticancer Drug Screen. Data for the bub3 strain (AID 167). The note with it: S. cerevisiae bub3 mutant strain, active compounds read high. The method, boiled down:
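Screening used yeast with an engineered genetic alteration affecting cell cycle control. Compound-exposed cultures were compared with vehicle cultures, and reduced growth was taken as inhibition.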

Test [6] is described as follows: NCI Yeast Anticancer Drug Screen. Data for the mlh1 rad18 strain (AID 175). Particulars: S. cerevisiae mlh1 rad18 strain growth inhibition, active compounds read high. The method, boiled down: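 Cells of a genetically altered yeast strain, deficient in DNA damage repair, were treated with compound. Their growth was then compared with that of vehicle-treated cultures to give inhibition.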

[7] abbreviates: at 5.0 µM (retest, dose inferred, filed as 0.5).
Setting [8] is: at 50.0 µM (retest, dose inferred, filed as 5.0).

This is part of a sample that, as a whole, favours compounds with a hit. Of some 79,000 tested, about 15% had one in any assay. Unmarked numbers belong to inactive results. Activity calls are given as the source filed them. Rule as the data show it: active = growth inhibition above about 70%; inactive = the rest.

As to `O=[As]c1cccc2ccccc12` (stereo not given), the growth inhibition was 99% (active) in test [1] (setting [7]); 99% (active) in test [1] (setting [8]); 99.3% (active) in test [1] (at 50.0 µM); 100% (active) in test [2] (setting [7]); 100% (active) in test [2] (setting [8]); 99.6% (active) in test [2] (at 50.0 µM). In addition, the growth inhibition is 99% (active) in test [3] (setting [7]); 99% (active) in test [3] (setting [8]); 99.7% (active) in test [3] (at 50.0 µM); 100% (active) in test [4] (setting [7]); 99% (active) in test [4] (setting [8]); 99.2% (active) in test [4] (at 50.0 µM). Besides, the growth inhibition in test [5] (setting [7]) is 99% (active); in test [5] (setting [8]), 99% (active); in test [5] (at 50.0 µM) it was 99.3% (active); in test [6] (setting [7]) it was 99% (active); in test [6] (setting [8]), 99% (active); in test [6] (at 50.0 µM) it was 99.3% (active).

`O=[N+]([O-])c1ccc(C(Br)Br)cc1`: the growth inhibition in test [1] (setting [7]) was 93% (active); in test [1] (setting [8]), 99% (active); in test [1] (at 50.0 µM), 99.6% (active); in test [2] (setting [7]) it was 74% (active); in test [2] (setting [8]), 99% (active); in test [2] (at 50.0 µM), 99.6% (active). The growth inhibition is 79% (active) in test [3] (setting [7]); 99% (active) in test [3] (setting [8]); 99.7% (active) in test [3] (at 50.0 µM); 70% (active) in test [4] (setting [7]); 99% (active) in test [4] (setting [8]); 98.6% (active) in test [4] (at 50.0 µM). Further, the growth inhibition in test [5] (setting [7]) was 74% (active); in test [5] (setting [8]), 99% (active); in test [5] (at 50.0 µM) it was 99.5% (active); in test [6] (setting [7]), 97% (active); in test [6] (setting [8]) it was 99% (active); in test [6] (at 50.0 µM), 99.5% (active).

As for `CN1CCN(c2ccc3nc(-c4ccc5nc(-c6ccc(N(C)CCCl)cc6)[nH]c5c4)[nH]c3c2)CC1`, the growth inhibition in test [1] (setting [7]) was 1%; in test [1] (setting [8]), 99% (active); in test [1] (at 50.0 µM) it was 98.4% (active); in test [2] (setting [7]), -10%; in test [2] (setting [8]), 99% (active); in test [2] (at 50.0 µM), 98.8% (active). The growth inhibition in test [3] (setting [7]) was -7%; in test [3] (setting [8]), 99% (active); in test [3] (at 50.0 µM), 98.8% (active); in test [4] (setting [7]) it was 47%; in test [4] (setting [8]), 99% (active); in test [4] (at 50.0 µM), 98.6% (active). The growth inhibition in test [5] (setting [7]) is -18%; in test [5] (setting [8]), 99% (active); in test [5] (at 50.0 µM), 98.8% (active); in test [6] (setting [7]), -16%; in test [6] (setting [8]) it was 99% (active); in test [6] (at 50.0 µM) it was 98.4% (active).

Consider `COc1cc(/C=C\[N+](=O)[O-])ccc1O`, for which the growth inhibition in test [1] (setting [7]) is 87% (active); in test [1] (setting [8]) it was 99% (active); in test [1] (at 50.0 µM) it was 99.2% (active); in test [2] (setting [7]), 53%; in test [2] (setting [8]), 100% (active); in test [2] (at 50.0 µM), 99.6% (active). For the same molecule, the growth inhibition in test [3] (setting [7]) was 34%; in test [3] (setting [8]), 99% (active); in test [3] (at 50.0 µM), 99.5% (active); in test [4] (setting [7]) it was 21%; in test [4] (setting [8]), 100% (active); in test [4] (at 50.0 µM), 99% (active). Moreover, the growth inhibition in test [5] (setting [7]) was 77% (active); in test [5] (setting [8]), 99% (active); in test [5] (at 50.0 µM), 99% (active); in test [6] (setting [7]), 51%; in test [6] (setting [8]) it was 99% (active); in test [6] (at 50.0 µM), 99% (active).

In the case of `CCCC[As](CCCC)SC1CCC2(C)C(=CCC3C4CCC(=O)C4(C)CCC32)C1` (stereo not given), the growth inhibition in test [1] (setting [7]) was 16%; in test [1] (setting [8]), 92% (active); in test [1] (at 50.0 µM), 95.7% (active); in test [2] (setting [7]), 6%; in test [2] (setting [8]), 87% (active); in test [2] (at 50.0 µM) it was 83.6% (active). Further, the growth inhibition in test [3] (setting [7]) was 21%; in test [3] (setting [8]), 76% (active); in test [3] (at 50.0 µM) it was 97% (active); in test [4] (setting [7]), 5%; in test [4] (setting [8]), 64%; in test [4] (at 50.0 µM), 82.3% (active). Further, the growth inhibition in test [5] (setting [7]) is 3%; in test [5] (setting [8]) it was 87% (active); in test [5] (at 50.0 µM) it was 84% (active); in test [6] (setting [7]), 13%; in test [6] (setting [8]) it was 88% (active); in test [6] (at 50.0 µM) it was 98.8% (active).

As for `Cc1ccc(NC(=O)CBr)cc1`, the growth inhibition in test [1] (setting [7]) is 92% (active); in test [1] (setting [8]), 99% (active); in test [1] (at 50.0 µM), 99.1% (active); in test [2] (setting [7]), 97% (active); in test [2] (setting [8]), 100% (active); in test [2] (at 50.0 µM) it was 99.2% (active). The growth inhibition is 97% (active) in test [3] (setting [7]); 97% (active) in test [3] (setting [8]); 99.2% (active) in test [3] (at 50.0 µM); 97% (active) in test [4] (setting [7]); 99% (active) in test [4] (setting [8]); 98.8% (active) in test [4] (at 50.0 µM). The growth inhibition in test [5] (setting [7]) was 95% (active); in test [5] (setting [8]) it was 99% (active); in test [5] (at 50.0 µM) it was 99% (active); in test [6] (setting [7]), 94% (active); in test [6] (setting [8]), 98% (active); in test [6] (at 50.0 µM), 99% (active).

With `O=[N+]([O-])c1ccc([N+](=O)[O-])c2ccccc12`, the growth inhibition in test [1] (setting [7]) is 37%; in test [1] (setting [8]), 99% (active); in test [1] (at 50.0 µM), 86.5% (active); in test [2] (setting [7]), 47%; in test [2] (setting [8]), 99% (active); in test [2] (at 50.0 µM), 61.7%. The growth inhibition was 61% in test [3] (setting [7]); 97% (active) in test [3] (setting [8]); 91.1% (active) in test [3] (at 50.0 µM); 82% (active) in test [4] (setting [7]); 97% (active) in test [4] (setting [8]); 67.9% in test [4] (at 50.0 µM). Moreover, the growth inhibition in test [5] (setting [7]) is 45%; in test [5] (setting [8]) it was 95% (active); in test [5] (at 50.0 µM) it was 85.7% (active); in test [6] (setting [7]), 31%; in test [6] (setting [8]), 99% (active); in test [6] (at 50.0 µM), 22.8%.

For the molecule `CC1(OO)CCC2CC1C2(C)C` (stereo not given), the growth inhibition in test [1] (setting [7]) was 9%; in test [1] (setting [8]), 77% (active); in test [1] (at 50.0 µM), 90.2% (active); in test [2] (setting [7]), 6%; in test [2] (setting [8]), 99% (active); in test [2] (at 50.0 µM), 99.6% (active). Moreover, the growth inhibition in test [3] (setting [7]) was -2%; in test [3] (setting [8]), 68%; in test [3] (at 50.0 µM), 99.4% (active); in test [4] (setting [7]), 4%; in test [4] (setting [8]), 65%; in test [4] (at 50.0 µM) it was 82.7% (active). The growth inhibition was -1% in test [5] (setting [7]); 95% (active) in test [5] (setting [8]); 99.5% (active) in test [5] (at 50.0 µM); 13% in test [6] (setting [7]); 94% (active) in test [6] (setting [8]); 98.2% (active) in test [6] (at 50.0 µM).

On to `O=[As]c1ccc(O)c(O)c1` (stereo not given), for which the growth inhibition in test [1] (setting [7]) was 11%; in test [1] (setting [8]), 99% (active); in test [1] (at 50.0 µM), 97% (active); in test [2] (setting [7]) it was -4%; in test [2] (setting [8]), 100% (active); in test [2] (at 50.0 µM) it was 99.4% (active). Besides, the growth inhibition in test [3] (setting [7]) is -4%; in test [3] (setting [8]), 99% (active); in test [3] (at 50.0 µM), 99.5% (active); in test [4] (setting [7]), -9%; in test [4] (setting [8]), 99% (active); in test [4] (at 50.0 µM), 98.8% (active). For the same molecule, the growth inhibition in test [5] (setting [7]) was 22%; in test [5] (setting [8]), 99% (active); in test [5] (at 50.0 µM), 99.2% (active); in test [6] (setting [7]), 6%; in test [6] (setting [8]), 99% (active); in test [6] (at 50.0 µM), 99.3% (active).

For the molecule `CC(=O)[O][Pb]([O]C(C)=O)([O]C(C)=O)[c]1ccccc1`, the growth inhibition in test [1] (setting [7]) was 71% (active); in test [1] (setting [8]) it was 98% (active); in test [1] (at 50.0 µM), 90.5% (active); in test [2] (setting [7]), 74% (active); in test [2] (setting [8]), 99% (active); in test [2] (at 50.0 µM), 93.5% (active). Further, the growth inhibition in test [3] (setting [7]) was 86% (active); in test [3] (setting [8]), 99% (active); in test [3] (at 50.0 µM), 93.6% (active); in test [4] (setting [7]), 35%; in test [4] (setting [8]), 99% (active); in test [4] (at 50.0 µM) it was 89.2% (active). Further, the growth inhibition in test [5] (setting [7]) is 86% (active); in test [5] (setting [8]), 99% (active); in test [5] (at 50.0 µM) it was 91.8% (active); in test [6] (setting [7]), 91% (active); in test [6] (setting [8]) it was 98% (active); in test [6] (at 50.0 µM), 91.2% (active).

These data come from PubChem BioAssay (NCI).
